Only some compounds are listed: those with a hit (about 9% of all), similar ones and a draw of the others.
G9a inh: inhibitors of human histone lysine methyltransferase G9a | Q96KQ7 | Potency, µM (highest dose often 102 µM), hits mostly inhibitors | actives 8.8% (n = 350,000) | AID 504332 | G9a H3K9 monomethylation, AlphaScreen, 2 h; also: nearly all actives have a fitted effect of over 75% in size
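Step 1: enzyme (final 20 nM) with compound, 15 min RT. Step 2: substrate peptide 500 nM and SAM 20 uM, 2 h RT. Step 3: anti-H3K9me1 antibody and AlphaScreen beads, 10 min, then plate read.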
PLK1 PBD inh: inhibitors of human PLK1 polo-box domain binding; actives 2.8% (n = 360,000); Potency, µM, usual class: inhibitors; Plk1 PBD binding of FITC phosphopeptide, fluorescence polarization; P53350; also: series mostly up to about 57 µM; nearly all actives have a fitted effect of over 65% in size
BAZ2B inh: blocks human BAZ2B. Q9UIF8. AlphaScreen BAZ2B-H3K14Ac peptide displacement. Potency, µM (top dose mostly 114 µM), usual class: inhibitors. actives 4.4% (n = 360,000). AID 504333; also: nearly all actives have a fitted effect of over 60% in size
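AlphaScreen displacement: compounds (up to 110uM) incubated 30 min at room temperature with a preformed 50 nM BAZ2B/50 nM biotinylated H3K14Ac peptide complex in PBS pH 7.4 with Tween-20. Donor and acceptor beads at 10 ug/mL final added, 20 min light-protected before reading.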
12-LOX inh: inhibitors of human 12S-lipoxygenase ALOX12 | AID 1671190 | purified 12hLO, xylenol orange hydroperoxide absorbance | Potency, µM (top dose mostly 108 µM), most hits filed as inhibitors | actives 1.1% (n = 580,000) | P18054
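Hydroperoxide product was detected by ferrous iron/xylenol orange as the 573 to 405 nm absorbance ratio. Arachidonic acid at 40 uM (final) was turned over for 30 min at room temperature by 150 nM human 12hLO, pH 7.0 Hepes buffer, after 15 min compound preincubation.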
JMJD2A Tudor inh: JMJD2A Tudor domain (human) inhibition; O75164; Potency, µM (titrated, usually from 114 µM), usual class: inhibitors; actives 4.4% (n = 390,000); AlphaScreen JMJD2A-Tudor / H3K4me3 peptide binding; also: nearly all actives have a fitted effect of over 50% in size
HP1b binding inh: inhibitors of HP1-beta chromodomain binding to methylated histone tails; AlphaScreen HP1-beta / biotin-H3K9me3 peptide binding; actives 0.56% (n = 390,000); P83916; Potency, µM (doses to about 114 µM), most hits filed as inhibitors; AID 540317; also: nearly all actives have a fitted effect of over 70% in size
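Compound inhibition of the preformed complex between 50 nM HP1-beta and 50 nM biotinylated H3K9me3 peptide was read by AlphaScreen. Buffer was PBS pH 7.4 with 0.01% Tween-20. Incubations ran 30 min at room temperature, with 10 ug/mL donor/acceptor beads.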
Numbers stand for hits; . = inactive; ? = inconclusive; / = no result given; ! = a repeat was not active; [ ] = dose if it differs, or a comment. Calls follow the shape of the dose curve; as a rule, active = well fitted curve in the direction sought with a large enough effect; inconclusive = small, poorly fitted or top-dose-only effect, or another doubt; inactive = no such curve, though single readings can be large; an effect the other way counts as inactive or inconclusive.

SMILES | G9a inh | PLK1 PBD inh | BAZ2B inh | 12-LOX inh | JMJD2A Tudor inh | HP1b binding inh
CCOCc1c(C(=O)OCC(=O)Nc2ccccc2C(N)=O)oc2ccccc12 | .[2.33 µM] | . | . | ? | . | .
CCC(C(=O)Nc1nccs1)c1ccccc1 (configuration not stated) | . | . | . | . | . | .
CCOc1ccccc1/C=C\c1nc(O)c([N+](=O)[O-])c(=O)[nH]1 | . | . | . | ? | . | .
COc1cc(C2NC(=S)NC(O)(C(F)(F)F)C2C(=O)c2cccs2)cc(OC)c1O (configuration not stated) | 79.4µM | . | . | . | . | .
Cc1cnc(C(=O)OC(C)C(=O)Nc2ccc(Oc3ccccc3)cc2)cn1 (configuration not stated) | .[12.7 µM] | . | . | . | . | .
O=C(O)C1CSC2(c3ccc(Br)cc3)CCC(=O)N12 (configuration not stated) | . | . | . | . | . | .
COc1cc(OC)c2ccc(=O)oc2c1C(CCN1CCCCC1)c1ccc(N(C)C)cc1 (configuration not stated) | ? | . | 40µM | . | 35µM | .
CN1C(=O)C(=O)/C(=C(/O)c2ccccc2)C1c1ccc(Br)cc1 (configuration not stated) | . | . | . | ? | . | .
O=c1[nH]c(-[n+]2ccc3ccccc3c2)c(/C=N/N=C(\[O-])c2ccccc2)s1 | ? | . | . | . | . | .
Cc1cc(C(=O)COc2cccc3cccnc23)c(C)n1C | 2.8µM | . | 11µM | . | . | .
CCOC(=O)c1cc(-c2ccccc2C)nn1Cc1cc(CC)no1 | .[2.33 µM] | . | . | 7.9µM | . | .
COc1ccc(CCNC(=O)CSCc2c(F)cccc2Cl)cc1OC | . | . | . | . | . | .
Cc1ccc(-n2ccnc2SCC(=O)O)c(C)c1 | .[12.7 µM] | . | . | . | . | .
Cc1ccc(Cc2c(-c3ccco3)nc3c(C)cc(Br)cn23)cc1 | / | ? | / | 14µM | / | /
Cc1ccccc1C(=O)NC(=S)NCCc1ccccc1 | ? | . | . | 28.2µM | . | .
CCc1c(C)sc(NC(=O)c2cc(C3CC3)on2)c1C#N | 45µM | ? | . | . | . | .
COC(=O)C1=C(C)N(C(C)C)C(=O)C1(NC(=O)c1ccccc1OC)C(F)(F)F (configuration not stated) | . | / | . | . | . | .
Cc1cccc2cc(C3CC(c4cccs4)=NN3C(=O)CCC(=O)O)c(Cl)nc12 (configuration not stated) | . | 27µM | ? | . | 32µM | .
COc1ccccc1N1CCN(C(=O)Cn2ccn3nc4c(c3c2=O)CCCCC4)CC1 | / | / | / | . | / | /
Cc1onc(C(=O)NN)c1-c1csc(COc2ccc(Cl)cc2)n1 | . | . | . | / | . | .
COc1ccc(NC(=O)c2ccccc2Sc2ccc(NC(C)=O)nc2)cc1 | 20µM | . | ? | ? | . | .
Cc1ccc(C)c(S(=O)(=O)c2c(N)n(/N=C/c3ccco3)c3nc4ccccc4nc23)c1 | 50µM | . | ? | . | . | .
CNc1nc(-c2ccoc2)nc2ccccc12 | .[0.501 µM] | / | / | 35µM | / | /
COc1ccccc1N1CCN(C(=O)c2ccc([N+](=O)[O-])s2)CC1 | 45µM | . | . | . | . | .
COCC(=O)N1CCc2nc(-c3ccccc3)nc(-c3ccc(Cl)cc3)c2C1 | / | / | / | . | / | /
SMILES | G9a inh | PLK1 PBD inh | BAZ2B inh | 12-LOX inh | JMJD2A Tudor inh | HP1b binding inh
Cc1cc(C(=O)Nc2ccccc2C(=O)O)ccc1NC(=O)COc1ccccc1Cl | 22µM | ? | . | . | . | .
CCOC(=O)CCn1c(CC(=O)OCC)nc2ccccc21 | 50µM | . | ? | . | . | .
N#C/C(=C\C1=C(N2CCOCC2)C(=C/c2cccc([N+](=O)[O-])c2)/CC1)C(=O)Nc1ccccc1F | 2.51µM | . | 1.26µM | . | . | ?
CCOC(=O)COn1c(=O)c(=O)n(O)c2ccccc21 | 45µM | . | . | ? | 50µM | .
CCC1CN(C(=O)Nc2cc(Cl)ccc2C(=O)OC)c2ccccc2S1 (configuration not stated) | . | / | . | . | . | .
CC(C)NC(=O)/C(C#N)=C\c1ccc(N(C)C)o1 | ? | . | . | ? | . | .
COc1ccc(C(=O)Nc2ccccc2C(=O)Nc2ccccc2)cc1Br | / | / | / | . | / | /
O=C(COC(=O)CCC(=O)c1ccc(F)cc1)Nc1ccccc1 | .[0.0925 µM] | . | . | . | . | .
C/C(=N\NC(=S)Nc1cccc(C)c1)c1cc2ccccc2o1 | 35µM | . | ? | 35µM | 25µM | ?
COCCn1c(-c2ccccc2F)n[nH]c1=S | ? | . | . | ? | 35µM | .
CCOc1ccccc1/C=N/n1c(C2CCCCC2)n[nH]c1=S | 14µM | ? | . | . | ? | .
Cc1cccc(OCC(=O)N2CCC(Cc3nc(-c4cnccn4)no3)CC2)c1 | / | / | / | . | / | /
O=c1c2c(-c3ccc([N+](=O)[O-])cc3)csc2nc2n1CCCCC2 | 35µM | . | ? | . | ? | ?
O=S(=O)(Nc1ccc(N=Nc2ccc(O)c3ccccc23)cc1)c1ccccc1 | ? | . | 40µM | ? | 25µM | 40µM
CCc1ccc(NC(=O)Cn2nc(SC)c(S(=O)(=O)c3ccc(OC)cc3)c2N)cc1 | . | / | . | . | . | .
N/C(=N\OS(=O)(=O)c1ccccc1)c1ccccn1 | ? | . | 22µM | . | 3.5µM | .
CCCOc1ccc(C(=O)NNC(=S)NC(=O)c2cccs2)cc1 | ? | 29.9µM | . | ? | ? | .
Cc1cc(C)cc(N(C(=O)CNC(=O)c2ccco2)C(C(=O)NC2CCCC2)c2ccncc2)c1 (configuration not stated) | . | 30µM | . | . | ? | .
CC(C)(C)c1cc[n+](-c2nc([O-])sc2C=O)cc1 | . | . | . | . | . | .
COc1cccc(/C=N/n2c(-c3cc(C)[nH]n3)n[nH]c2=S)c1OC | / | . | . | ? | 1.8µM | .
CC(C)NS(=O)(=O)c1ccc(OCC(=O)Nc2ccc(F)cc2)cc1 | . | 24µM | . | . | .[11.4 µM] | .
COc1ccc(C(=O)C=Cc2ccc3c(c2)OCO3)cc1OC | / | . | / | ? | / | /
Nc1ccccc1SCC(=O)Nc1nc(-c2ccccc2)cs1 | / | . | ? | . | ? | .
CCn1c(CCNC(=O)c2ccc(C)cc2)n[nH]c1=S | ? | . | . | . | 6.3µM | .
CC(=O)N1N=C(c2ccccc2)OC1c1ccc([N+](=O)[O-])s1 (configuration not stated) | . | . | ? | / | . | .
COc1ccccc1CNC(=O)C(=O)c1cn(CC(=O)N2CCCCC2)c2ccccc12 | / | . | / | . | / | /
CCCS(=O)(=O)NC(=O)C1(C)CCN(C(=O)c2ccc3ccccc3n2)C1 (configuration not stated) | / | . | / | / | / | /
CN(C)Cc1cc(C(C)(C)C)c(O)c(C(C)(C)C)c1 | 50µM | 11µM | . | . | .[11.4 µM] | .
CC(=O)N(C1=C(O)c2ccccc2C(=O)C1=O)C1CCCCC1 | . | . | ? | ? | . | .
Cc1cc(C)c2c(N=NN3CCCCC3)[nH]nc2n1 | 45µM | . | . | . | . | .

Screening results (PubChem)
